Source: ChEMBL document CHEMBL4296182, “CO-ADD screening of NIH NCI Diversity Set V”
For part of these data: Measured potencies and affinities stand elsewhere.

Experiments:
Staphylococcus aureus = assay: Antibacterial activity against Staphylococcus aureus MRSA ATCC 43300 (CO-ADD:GP_020); MIC in CAMBH media using NBS plates, by Resazurin F(560/590); type: functional; settings: Concentration 20 uM, ASSAY_TEST Inhibition of Bacterial Growth, detection method Resazurin, Fluorescence (ex560/em590), MEDIA CAMHB, plate type 384well, CORNING #3640, time 18 hr
Acinetobacter baumannii = assay: Antibacterial activity against Acinetobacter baumannii ATCC 19606 (CO-ADD:GN_034); MIC in CAMBH media using NBS plates, by Resazurin F(560/590); type: functional; settings: Concentration 20 uM, ASSAY_TEST Inhibition of Bacterial Growth, detection method Resazurin, Fluorescence (ex560/em590), MEDIA CAMHB, plate type 384well, CORNING #3640, time 18 hr
Escherichia coli = assay: Antibacterial activity against Escherichia coli ATCC 25922 (CO-ADD:GN_001); MIC in CAMBH media using NBS plates, by Resazurin F(560/590); type: functional; settings: Concentration 20 uM, ASSAY_TEST Inhibition of Bacterial Growth, detection method Resazurin, Fluorescence (ex560/em590), MEDIA CAMHB, plate type 384well, CORNING #3640, time 18 hr
Klebsiella pneumoniae = settings: Concentration 20 uM; ASSAY_TEST Inhibition of Bacterial Growth; detection method Absorption (OD600); MEDIA CAMHB; plate type 384well; NBS; CORNING #3640; time 18 hr
Candida albicans = settings: 20 µM
Cryptococcus neoformans = settings: Concentration 20 uM; ASSAY_TEST Inhibition of Fungal Growth; detection method Resazurin; Absorption (OD600-OD570); plate type 384well; NBS; CORNING #3640

Structure (SMILES) | Inhibition (Staphylococcus aureus) | Inhibition (Acinetobacter baumannii) | Inhibition (Escherichia coli) | Inhibition (Klebsiella pneumoniae) | Inhibition (Candida albicans) | Inhibition (Cryptococcus neoformans)
CC(C)(C)c1cc(C=C(C#N)C#N)cc(C(C)(C)C)c1O [TYRPHOSTIN A9] | -5.13% | -9.85% | 13.03% | 23.47% | 14.2% | 6.62%
CSc1nc(=O)c(/N=N/c2ccc([As](=O)(O)O)cc2)c(N)[nH]1 | -2.85% | 10.89% | 7.88% | 8.89% | -0.24% | -16.43%
COc1ccc(C2=CC(c3ccc(OC)c(OC)c3)c3c(c4ccccc4oc3=O)O2)cc1OC (configuration not stated) | 20.66% | -10.24% | 10.7% | 7.71% | 5.25% | -11.5%
COc1cc(C=C2C(=O)NC(=O)NC2=O)ccc1O | 11.9% | 5.89% | 0.28% | 15.76% | 1.49% | -7.52%
O=C1/C(=C\c2ccccc2)C2OCC=C3CN4CCC56c7ccccc7N1C5C2C3CC46 (configuration not stated) | 33.46% | -0.22% | 16.65% | 12.64% | -0.43% | -4.36%
C=CCN1CC[C@]23c4c5ccc(O)c4O[C@H]2C(=O)CC[C@@]3(O)[C@H]1C5 [NALOXONE] | 11.42% | -13% | 1.67% | – | – | –
CC(=O)Nc1cccc([As](=O)(c2cccc(NC(C)=O)c2)c2cccc(NC(C)=O)c2)c1 | 0.93% | 1.38% | -5.49% | 9.67% | 0.37% | -8.79%
O=C1N[C@H]2[C@H](O)[C@H](O)[C@@H](O)[C@H](O)[C@@H]2c2cc3c(c(O)c21)OCO3 [PANCRATISTATIN] | 12.72% | 6.17% | 0.6% | 1.56% | 0.06% | -14.69%
c1cc(C2N3CCCN2CC3)ccn1 (configuration not stated) | 15.5% | -12.77% | 15.45% | 9% | -1.44% | -3.06%
NC=C1C(=O)N(c2ccccc2)C(=O)N(c2ccccc2)C1=O | -9.39% | 5.08% | 6.01% | 10.61% | 0.46% | -6.24%
C[C@]12CC[C@@H]3c4ccc(OC(=O)N(CCCl)CCCl)cc4CC[C@H]3[C@@H]1CC[C@@H]2O [ESTRAMUSTINE] | 12.2% | -4.55% | -3.6% | 12.05% | 11% | -2.85%
C/C=C/CC1(CC)C(=O)NC(=S)NC1=O | -2.18% | -12.12% | -2.34% | 1.47% | 1.14% | 0.11%
N#CC12CNCC1CN=N2 (configuration not stated) | 10.47% | 1.05% | -13.15% | 8.95% | 1.04% | 19.07%
CCOC(=O)c1ccc2nc(-c3ccc(S(=O)(=O)F)cc3)cc(O)c2c1 | 10.74% | 13.99% | 0.41% | 7.81% | 1.06% | -10.46%
CC(=O)Nc1ccc([As](=O)(O)c2ccc([N+](=O)[O-])cc2)cc1 | 12.11% | 8.34% | -3.43% | 10.87% | -1.88% | 0.38%
COc1ccc2c(c1)C13CCN(C)C(C2)C1CCC1(C3)OCCO1 (configuration not stated) | -3.64% | 10.92% | 9.14% | 10.59% | 2.14% | -7.98%
CN1C2c3ccccc3C3C4c5ccccc5C(C31)C(C2[N+](=O)[O-])N4C (configuration not stated) | 16.96% | 4.34% | 9.05% | 7.01% | 2.24% | -16.47%
C[C@H]1[C@H](C)N1CC(O)Cn1ccnc1[N+](=O)[O-] (some centres not stated) | 3.93% | 7.84% | -2.75% | 19.25% | 3.06% | -3.91%
CCC1CN1P(=O)(Oc1ccc(Cl)cc1)N1CC1CC (configuration not stated) | 5.27% | -3.62% | 11.85% | 2.63% | 4.31% | -4.87%
C(=C\c1ccncc1)/c1ccncc1 | -0.23% | -2.33% | 7.13% | 5.66% | -2.45% | -3.12%
CC1=CC(O)C(O)C2(C)C1CC1OC(=O)C(O)C3C(C)C(O)C4(O)OCC13C42 (configuration not stated) | 9.24% | 4.24% | -0.01% | 12.12% | -0.21% | -7.24%
O=C(OC1CCCCC1)c1ccccc1C(=O)OC1CCCCC1 | -2.45% | -19.72% | -0.16% | 3.51% | 7.38% | -2.99%
SC1=NC2(CCCCC2)NC12CCCCC2 | 8.84% | 6.83% | -0.29% | 17.38% | 4.26% | -3.97%
CC(C)NC1C2CCC(CC2)C1(O)c1ccc(Cl)c(Cl)c1.CS(=O)(=O)O (configuration not stated) | 8.47% | -0.12% | 14.13% | 12.75% | 0.41% | -1.76%
N#CC(C#N)=Cc1ccc(C=C(C#N)C#N)cc1 | -4.05% | -13.9% | 2.09% | 11.67% | 36.5% | -3.4%
